Screening results: PubChem BioAssay, National Center for Advancing Translational Sciences (NCATS)
SMN2 splice up – SMN2 splice variant enhancement. Potency, µM (top dose mostly 46.1 µM), usual class: activators. AID 1458. HEK293 SMN2-luciferase splicing reporter, luminescence, 30-36 h. actives 2.8% (n = 210,000); note: nearly all actives have a fitted effect of over 55% in size
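HEK293 cells carry an SMN2 […]–luciferase reporter in which exon 7 inclusion puts luciferase in frame. Cells were plated 10-12 h before compound addition, then incubated 30-36 h at 37C. ONE-Glo luminescence was read; sodium butyrate at 4.5 mM final served as control.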
NPC1 promoter act – activates the NPC1 promoter | actives 2.4% (n = 320,000) | Potency, µM (series often up to 9.22 µM), hits mostly activators | Huh7 NPC1 promoter luciferase reporter, 24 h; note: nearly all actives have a fitted effect of over 60% in size
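Huh7 cells stably carrying NPC1 promoter–luciferase, plated in Opti-MEM with 10% FBS for 2 h, were exposed to compound in DMSO for 24 h at 37 °C; luciferase reagent was added for 10 min and luminescence read.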
FLuc modulator – inhibits or activates purified firefly luciferase, miR-21 counter-screen. P08659. purified FLuc, Km substrates, luminescence inhibition. Potency, µM (doses to about 57.5 µM), most hits filed as inhibitors. actives 6.9% (n = 360,000); note: nearly all actives have a fitted effect of over 55% in size
Target sequence (P08659 whole entry, looked up): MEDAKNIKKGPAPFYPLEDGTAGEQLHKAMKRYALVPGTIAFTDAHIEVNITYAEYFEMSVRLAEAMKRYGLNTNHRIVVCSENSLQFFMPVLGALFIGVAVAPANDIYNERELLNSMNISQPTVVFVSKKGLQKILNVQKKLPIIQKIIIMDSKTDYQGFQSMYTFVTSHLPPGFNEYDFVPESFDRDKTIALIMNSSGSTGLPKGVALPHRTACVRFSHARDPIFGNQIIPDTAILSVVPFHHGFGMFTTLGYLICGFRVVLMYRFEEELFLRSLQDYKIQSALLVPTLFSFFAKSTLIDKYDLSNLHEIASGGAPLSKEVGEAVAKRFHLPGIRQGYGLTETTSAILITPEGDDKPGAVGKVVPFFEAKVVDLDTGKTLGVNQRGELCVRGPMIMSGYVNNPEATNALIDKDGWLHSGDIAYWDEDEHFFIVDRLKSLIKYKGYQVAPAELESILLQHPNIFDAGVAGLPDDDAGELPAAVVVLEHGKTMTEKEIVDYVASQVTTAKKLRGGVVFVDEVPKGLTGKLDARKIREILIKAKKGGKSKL
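Biochemical qHTS of compounds, final roughly 60 µM downward over six points, against 10 nM purified firefly luciferase using Km concentrations of substrates (10 uM D-luciferin, 10 uM ATP) in Tris acetate pH 7.5 buffer; luminescence output.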
Luc counter – counter-screen: inhibitors of Kinase-Glo firefly luciferase. Q27757. Kinase-Glo luciferase, ATP luminescence, 8 min. Potency, µM (top dose mostly 38.3 µM), usual class: inhibitors. actives 0.28% (n = 200,000); note: nearly all actives have a fitted effect of over 60% in size
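Light output from Kinase-Glo luciferase with luciferin and 10 uM ATP in 50 mM imidazole pH 7.2, KCl, MgCl2, Tween 20, BSA; compound pin-delivered, 8-min ambient incubation, then luminescence read.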
Rab9 prom act – activates the Rab9 promoter. Huh7 Rab9 promoter-luciferase reporter, luminescence, 24 h. Potency, µM (highest dose often 9.22 µM), most hits filed as activators. actives 2.8% (n = 320,000). AID 485297; note: nearly all actives have a fitted effect of over 60% in size
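Huh7 reporter line, Rab9 promoter upstream of luciferase. Compound exposure 24 h at 37 °C in reduced-serum medium with 10% FBS. Read-out: luminescence.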
Hits are given with their value. Hits are enriched below; roughly 7.3% of the tested compounds scored in any of these assays. Calls come from the whole dose curve; as a rule, active = well fitted curve in the direction sought with a large enough effect; inconclusive = small, poorly fitted or top-dose-only effect, or another doubt; inactive = no such curve, though single readings can be large; an effect the other way counts as inactive or inconclusive.

What do the screens show for `CCOC(=O)c1[nH]c(C)c(CCC(=O)Nc2c(C)cc(C)cc2C)c1C`?
FLuc modulator: inactive

Results for O=C(O)c1ccc(-c2ccc(OS(=O)(=O)c3ccccc3F)cc2)cc1 ?
NPC1 promoter act: inconclusive; FLuc modulator: 12µM; Rab9 prom act: inconclusive

Results for COc1cccc(NC(=O)Cn2c(=O)n(CC(=O)NCCc3ccccc3)c(=O)c3sccc32)c1 ?
SMN2 splice up: inactive; FLuc modulator: inactive

What do the screens show for `O=C(c1ccccc1)c1ccc(COC(=O)c2cnccn2)cc1`?
SMN2 splice up: inactive; NPC1 promoter act: inactive; FLuc modulator: 24µM; Luc counter: inactive; Rab9 prom act: inactive

Results for Cc1ccccc1-c1noc(-c2cccs2)n1 ?
SMN2 splice up: inconclusive; NPC1 promoter act: inconclusive; FLuc modulator: 7.6µM; Luc counter: inactive; Rab9 prom act: 2.8µM

How did CSc1nc(N)c2ncn([C@@H]3O[C@H](COP(=O)(O)OP(=O)(O)O)C(O)[C@H]3O)c2n1 (some centres not stated) do in these assays?
NPC1 promoter act: inactive; Rab9 prom act: inactive

What do the screens show for `COc1cc(NC(=O)c2nc3cc(C)c(C)cc3n(C)c2=O)cc(OC)c1OC`?
SMN2 splice up: inactive; FLuc modulator: inactive

Results for CCOC(=O)C(=O)Nc1ccc(F)cc1 ?
SMN2 splice up: inactive; NPC1 promoter act: inactive; FLuc modulator: inactive; Luc counter: inactive; Rab9 prom act: inactive

Results for COc1ccc(C(=O)/C=C/Nc2cccc(O)c2)cc1 ?
SMN2 splice up: inconclusive; NPC1 promoter act: inactive; FLuc modulator: 0.379µM; Luc counter: inconclusive; Rab9 prom act: inconclusive

Results for CC(NC(=O)c1ccc(Cn2c(SCc3ccccc3)nc3cccnc32)cc1)c1ccccc1 (configuration not stated) ?
FLuc modulator: inactive

How did COc1ccc(C(=O)c2cnc3ccc(C)cc3c2S(=O)(=O)c2ccccc2)cc1 do in these assays?
SMN2 splice up: inactive; FLuc modulator: inconclusive

How did Cc1cc(N2CCOCC2)nc2ccc(NC(=O)CCC(=O)N3CCN(c4ccccc4F)CC3)cc12 do in these assays?
NPC1 promoter act: inconclusive; FLuc modulator: 6µM; Rab9 prom act: 4µM

How did Cc1cccc(-c2nc3cc(NC(=O)C4CCCO4)ccc3o2)c1 (configuration not stated) do in these assays?
SMN2 splice up: 1µM; NPC1 promoter act: 0.316µM; FLuc modulator: 0.849µM; Luc counter: inconclusive; Rab9 prom act: 0.282µM

How did O=C(Nc1ccccn1)c1cc2cc([N+](=O)[O-])ccc2s1 do in these assays?
SMN2 splice up: inconclusive; NPC1 promoter act: 2µM; FLuc modulator: inconclusive; Luc counter: inactive; Rab9 prom act: 1.4µM

How did COc1ccc(C(=O)NCC(=O)OCCCOC(=O)CNC(=O)c2ccc(OC)c(OC)c2)cc1OC do in these assays?
NPC1 promoter act: inactive; FLuc modulator: inactive; Rab9 prom act: inactive

What do the screens show for `Cc1ccc(N=Cc2c(O)[nH]c3ccccc23)c([N+](=O)[O-])c1`?
SMN2 splice up: inactive; NPC1 promoter act: inconclusive; FLuc modulator: inconclusive; Luc counter: inactive; Rab9 prom act: 0.56µM

Results for CC(C)CC(=O)Nc1ccc(-c2cn3cccnc3n2)cc1 ?
NPC1 promoter act: inconclusive; FLuc modulator: 15µM; Rab9 prom act: inactive

What do the screens show for `Cc1ccc(C(=O)N2c3ccccc3CC2C)o1` (configuration not stated)?
SMN2 splice up: 16µM; NPC1 promoter act: 2µM; FLuc modulator: 7.6µM; Luc counter: 11µM; Rab9 prom act: 1µM

What do the screens show for `NS(=O)(=O)c1ccc(CCNC(=O)Cn2c(-c3cccs3)cc3ccccc32)cc1`?
FLuc modulator: inactive

How did Cc1ccc2sc(NNC(=O)c3cc(=O)c4ccccc4o3)nc2c1C do in these assays?
NPC1 promoter act: inactive; FLuc modulator: 9.5µM; Rab9 prom act: inactive

Results for COC(=O)c1cccc(NC(=O)c2cc3ccccc3o2)c1 ?
NPC1 promoter act: 0.71µM; FLuc modulator: 2.1µM; Rab9 prom act: 0.71µM

Results for O=C(CCC(=O)N1CCSc2ccccc21)NCc1ccccc1Cl ?
SMN2 splice up: inactive; FLuc modulator: inactive

Results for COc1ccc(NC(=O)c2ccco2)cc1NC(=O)COc1ccc(Cl)c(C)c1 ?
SMN2 splice up: inactive; FLuc modulator: inactive

How did O=C(N1CCN(c2ccccn2)CC1)C(Cl)(Cl)Cl do in these assays?
SMN2 splice up: 3.98µM; NPC1 promoter act: inactive; FLuc modulator: inactive; Luc counter: inactive; Rab9 prom act: inactive

How did Cc1noc(C)c1COC(=O)CCCc1nc2ccccc2s1 do in these assays?
SMN2 splice up: inactive; NPC1 promoter act: inactive; FLuc modulator: inactive; Luc counter: inactive; Rab9 prom act: inactive
